From PubChem BioAssay AID463173 (ICCB-Longwood Screening Facility, Harvard Medical School, 2010) come the findings set out here.

Molecules are shown by their SMILES. Screen size: about 52,000 compounds; about 4,300 (8.3%) were called active. This is one part of a sample in which actives are shown more often than they occur. Unmarked numbers belong to inactive results. No stated cut-off is given here; in the data, active means survival mostly below about 52% (no sharp cut-off); inactive means mostly above about 56%.

In this experiment the test system is DeltatarO mutant. Put plainly: growth inhibition of S. aureus wild type versus tarO mutant, primary screen, teichoic acid synthesis inhibitors, RN4220, OD600 (AID 463173). The conditions noted are these: OD600, 18 h, active compounds read low, screened at 18.75 µg/mL (by protocol).
As for `COC(=O)c1cc(S(=O)(=O)NCC2CCN(Cc3cccc(F)c3)CC2)cn1C`, the survival was 122%.

For the molecule `COc1ccccc1NC(=O)C1=C(C)Nc2nc3ccccc3n2C1c1cccc(OC)c1OC` (stereo not drawn), the survival is 70%.

For `CCOC(=O)c1ccc2ncc(C(=O)OCC)c(NCCc3ccc(OC)c(OC)c3)c2c1`, the survival is 53%.

Regarding `COc1ccc(Cn2cc(C(=O)c3ccc(C)cc3)c(=O)c3cc(OC)c(OC)cc32)cc1`, the survival is 93%.

`CCCSc1nc(=O)c2c(n1C)NC(=O)CC2c1cccc(F)c1F` (stereo not drawn): the survival is 54% (active).

In the case of `Cc1cc(C)cc(NC(=O)CSc2nc(=O)[nH]c3c2CCC3)c1`, the survival is 112%.

Consider `COc1ccc(C)cc1N(CC(=O)N1CCC(C)CC1)S(=O)(=O)c1ccc(C)cc1`, for which the survival was 55% (active).

`COc1ccc(NC(=O)CCCn2c(=O)c3cccn3c3cccnc32)cc1Cl`: the survival was 87%.

With `CCc1nc2cccnc2n1-c1ccc(CC(=O)Nc2cccc(C)c2C)cc1`, the survival is 81%.

With `CC1(C)CC(=O)c2cc(C(=O)Nc3ccc(Br)cc3)c(=O)[nH]c2C1`, the survival is 70%.

Turning to `Cc1ccc(-n2c(=O)c3ccccc3n(CC(=O)Nc3cccc(C(F)(F)F)c3)c2=O)cc1`, the survival was 63%.

For `O=C(CSc1nnc(-c2ccc(Cl)cc2)o1)Nc1ccc(F)cc1`, the survival was 69%.

For `COc1cccc(N2CCN(c3nc4ccc(C(=O)c5ccccc5)cc4n4c(C)nnc34)CC2)c1`, the survival is 102%.

As for `CCC(C)Nc1nc(OC(C(F)(F)F)C(F)(F)F)nc(N(CC)CC)n1` (stereo not drawn), the survival is 80%.

On to `Cc1ccc(-n2nc(CO)c(C(=O)NC(C)CCCc3ccccc3)n2)cc1C` (stereo not drawn), for which the survival was 94%.

For `COc1ccc(NC(=O)c2cc3c([nH]c2=O)CC(c2ccccc2)CC3=O)cc1` (stereo not drawn), the survival was 91%.

On to `Cc1ccc(S(=O)(=O)CCc2nnc(NC(=O)C3CCCN3C(=O)NC3CCCCC3)s2)cc1` (stereo not drawn), for which the survival is 72%.

As for `CN(C)c1ccc(CNC(=O)CN(C)S(=O)(=O)c2ccc3c(c2)c(=O)n(C)c(=O)n3C)cc1`, the survival is 97%.

Regarding `O=C(CSc1nc2c(c(=O)[nH]1)CN(Cc1ccc3c(c1)OCO3)CC2)Nc1cccc(Cl)c1`, the survival is 76%.

For the molecule `COc1ccc(-c2cn3c(n2)sc2cc(C(=O)NCCc4ccccc4)ccc23)cc1`, the survival was 86%.

For `CCC(C(=O)Nc1ccccc1)n1nc(-c2cc(C)ccc2C)ccc1=O` (stereo not drawn), the survival was 37% (active).

Turning to `CCC(Sc1nc2cc(OC)c(OC)cc2c2nc(-c3ccccc3)nn12)C(=O)Nc1cccc(C)c1` (stereo not drawn), the survival was 80%.

In the case of `CCCCC(=O)Nc1ccc2nc(SCC(=O)N3CCOCC3)sc2c1`, the survival was 87%.

On to `O=C(NCc1ccccc1)c1ccc2c(c1)nc1n2CCOC1`, for which the survival was 84%.

Regarding `CC1=C(C(=O)OC2CCCC2)C(c2c(Cl)cccc2Cl)CC(=O)N1` (stereo not drawn), the survival is 71%.

As for `COc1ccc(C(=O)N/C(=C\c2cn(S(=O)(=O)N(C)C)c3ccccc23)C(=O)NCCCn2ccnc2)cc1`, the survival is 85%.

Turning to `CCOC(=O)c1ccc(NC(=O)c2ccc3c(c2)c(C)c(C)n3Cc2ccc(F)cc2)cc1`, the survival was 91%.

For the molecule `c1ccc(-n2nc3ccc4nonc4c3n2)cc1`, the survival was 86%.

On to `CCn1c(CNC(=O)C23CC4CC(CC(C4)C2)C3)nnc1SCC(=O)Nc1ccc(C)cc1`, for which the survival is 60%.

With `Fc1ccc(-c2cc(-c3nc(-c4cccc(Cl)c4)no3)[nH]n2)cc1`, the survival was 88%.

As for `O=C1c2[nH]nc(-c3ccccc3O)c2C(c2ccccc2F)N1Cc1ccncc1` (stereo not drawn), the survival was 94%.

On to `Cc1oc(-c2ccc(Cl)cc2)nc1CN1CCCC(C(=O)NCc2ccccc2)C1` (stereo not drawn), for which the survival was 93%.

For the molecule `Cc1cc(C)c(NC(=O)C(C)n2c(=O)cc(C)c3c(C)nn(-c4ccccc4)c32)c(C)c1` (stereo not drawn), the survival was 81%.

Turning to `CCOc1ccccc1CNC(=O)Cn1nc(C)c2nn(-c3ccc(Cl)cc3)c(C)c2c1=O`, the survival was 101%.

As for `CCc1ccc(N=C2NC(=O)CC(C(=O)Nc3ccc(OC)cc3)S2)cc1` (stereo not drawn), the survival was 87%.

In the case of `CCC(=O)Nc1ccccc1-c1nc2ccccc2n(CC(=O)c2ccc(C)cc2)c1=O`, the survival is 50%.

Regarding `COc1ccc(S(=O)(=O)c2cn(CC(=O)Nc3cc(C)ccc3C)c3ccccc3c2=O)cc1`, the survival is 86%.

In the case of `Cc1ccccc1Cn1nnc2c(=O)[nH]c(C3CCN(C(=O)c4ccccc4Cl)CC3)nc21`, the survival was 17% (active).

`Cc1ccc(-c2cc(C(=O)Oc3ccccc3)c3cc(C)ccc3n2)cc1`: the survival is 76%.

With `CCOc1ccc2nc(NC(=O)c3nc(SCc4ccc(C)cc4)ncc3Cl)sc2c1`, the survival is 54%.

Take `COCCCNC(=O)c1nn(C)c2c1CS(=O)(=O)c1ccccc1-2`: the survival is 99%.

Regarding `COc1ccccc1C(=O)Nc1c(C(=O)c2ccccc2)oc2ccccc12`, the survival was -1% (active).

With `O=C(Cn1ncc2c([nH]c3ccccc32)c1=O)Nc1cc(F)ccc1F`, the survival was 81%.

For the molecule `CCCn1c(NCc2ccccc2F)nc2ccccc21`, the survival is 90%.

For `CCN(C(=O)Cn1ncc2c1-c1cc(C)ccc1OC2)c1cc(Cl)ccc1OC`, the survival was 31% (active).

On to `COc1ccc(F)cc1S(=O)(=O)Nc1cccc(-c2ccc(N3CCC(C)CC3)nn2)c1`, for which the survival is 109%.

Regarding `CCc1ccc(CNc2ccc3c(c2)ncn3C(C)(C)C)cc1`, the survival is -16% (active).

As for `COc1ccc(C)cc1S(=O)(=O)Nc1cccc(-c2ccc(N3CCCC3)nn2)c1`, the survival was 78%.

As for `CCCc1nn2c(=O)cc(COC(=O)c3ccco3)nc2s1`, the survival is 77%.

As for `CCOc1ccc(NC(=O)Cn2c(=O)n(-c3ccccc3)c(=O)c3ccc(C(=O)NCc4ccc5c(c4)OCO5)cc32)cc1`, the survival is 107%.

Take `CCOc1ccc(CCNC(=O)c2cc3c(s2)-c2ccccc2OC3)cc1OCC`: the survival is 67%.

Regarding `CCCOc1ccc(C(=O)Nc2ccc3oc(-c4ccncc4)nc3c2)cc1`, the survival was 62%.

With `Cc1ccc(Cn2cc(C(=O)c3ccc(C)cc3)c(=O)c3ccc(C)nc32)cc1`, the survival is 24% (active).

On to `Cc1cc(NC(=O)c2ccco2)cc(-c2nc3cc(Cl)ccc3o2)c1O`, for which the survival was 79%.

Consider `CCC(=O)N1CCc2cc(Br)cc(S(=O)(=O)NCc3ccccc3)c21`, for which the survival was 66%.

As for `CCOc1ccccc1NC(=O)Nc1ccc2nc(N3CCN(C)CC3)cc(C)c2c1`, the survival was 75%.

In the case of `Cc1ccccc1Cn1cc(S(=O)(=O)c2ccc(F)cc2)c(=O)c2cc3c(cc21)OCO3`, the survival was 68%.

For the molecule `Cc1ccc(CSc2oc(-c3ccco3)nc2S(=O)(=O)c2ccc(C)cc2)cc1`, the survival was 62%.

Regarding `COc1cc(C(Nc2ccc(S(=O)(=O)NCC3CCCO3)cc2)C(=O)NC(C)(C)C)cc(OC)c1OC` (stereo not drawn), the survival was 109%.

`O=C(NCc1ccccc1Cl)c1cc2c(s1)-c1ccccc1SC2`: the survival is 65%.

Regarding `CCc1ccc(-c2cn3c(n2)sc2cc(C(=O)NCCC4=CCCCC4)ccc23)cc1`, the survival is 70%.

Consider `O=C(NC1CC(=O)N(c2cccc(F)c2)C1)c1ccc(S(=O)(=O)N2CCOCC2)cc1` (stereo not drawn), for which the survival was 76%.

As for `CCCCNCc1cccn1-c1sc2c(c1C#N)CCCC2`, the survival was 109%.

`Cc1cc(C)c2c(=O)cc(C(=O)Nc3ccc(S(=O)(=O)Nc4nc(C)cc(C)n4)cc3)oc2c1`: the survival was 103%.

On to `Cc1cc(C)cc(NC(=O)Nc2cccs2)c1`, for which the survival was 26% (active).

On to `CSc1ccc(CCNC(=O)c2ccc3c(Cl)c4c(nc3c2)CCCC4)cc1`, for which the survival is 64%.

With `COc1ccc(-c2noc(-c3ccc(N4CCN(c5ccccc5)CC4)c([N+](=O)[O-])c3)n2)cc1`, the survival was 49%.

On to `CCOc1cccc2cc(-c3nc4sc5c(c4c(=O)[nH]3)CCC(C(C)(C)C)C5)c(=O)oc12` (stereo not drawn), for which the survival is 79%.

Regarding `O=C(CSc1nc2c(c(=O)[nH]1)CCC2)Nc1ccccc1C(F)(F)F`, the survival is 72%.

As for `COc1ccc(C(=O)NCC(c2cccnc2)N2CCc3ccccc3C2)cc1` (stereo not drawn), the survival is 77%.

Regarding `Cc1cccc(NC(=O)CSc2nnc(N)s2)c1`, the survival is 149%.

In the case of `CC(=O)N1CCC(N(Cc2ccc(C)o2)C(=O)Nc2cccc(C(F)(F)F)c2)CC1`, the survival is 91%.

With `Cc1cc(C)nc(SC2=CS(=O)(=O)c3ccccc32)n1`, the survival was 88%.

`CCc1ccc(C2c3c(n[nH]c3C)C(=O)N2c2ccc(C)cc2)cc1` (stereo not drawn): the survival is 8% (active).

With `COc1cccc(C(=O)N2CCC(c3nc4ccccc4s3)CC2)c1`, the survival is 70%.

Take `CCN(CC)CCNC(=O)c1cc(-c2ccc(Br)s2)nc2ccccc12`: the survival was 28% (active).

In the case of `Cc1cccc(Cn2c(C)c(C)c3cc(C(=O)NCc4ccco4)ccc32)c1`, the survival was 94%.

For the molecule `COc1ccc(CNC(=O)CCS(=O)(=O)c2cc(Br)cc3c2N(C(C)=O)C(C)C3)cc1` (stereo not drawn), the survival was 92%.

Turning to `CNC(=O)c1ccc(NC(=O)COc2ccc(-c3nn(C)c(=O)c4ccccc34)cc2)cc1`, the survival was 62% (active).

On to `NC(=O)/C=C/C(=O)Nc1ccc2c(c1)OCO2`, for which the survival is 33% (active).

For the molecule `COc1cc(OC)c(NS(=O)(=O)c2c(C)nc3sc(C)cn3c2=O)cc1Cl`, the survival is 65%.

Turning to `Cc1ccc(N2CC3=C(C2=O)C(c2ccc(Br)cc2)NC(=O)N3C)cc1` (stereo not drawn), the survival is 74%.

For the molecule `CC(=O)N1CCc2nc3sc(C(=O)Nc4ccc(Cl)cc4F)c(N)c3c(C(F)(F)F)c2C1`, the survival is 75%.

As to `CCc1ccccc1NC(=O)N1CCC(CN2CCc3ccccc3C2)CC1`, the survival was 76%.

For `Cc1cccc(Cn2c(-c3cccc(Br)c3)nc3ccccc32)c1`, the survival is 122%.

`CC(=O)Nc1nonc1-c1nnc(SCC(=O)Nc2cccc(C)c2C)n1-c1ccccc1`: the survival was 61%.

In the case of `CCCCN(CC)Cc1ccc(CNS(=O)(=O)c2cc3c(cc2Cl)NC(=O)CO3)o1`, the survival was 0% (active).

`Cc1cccc(C(=O)Nc2ccc(S(=O)(=O)N3CCC(c4nc5ccccc5s4)CC3)cc2)c1`: the survival was 40% (active).

As for `Cc1ccc(CSc2nnc3[nH]c(=O)cc(C)n23)cc1`, the survival is 71%.

In the case of `Cc1ccc2nc(CSc3nnc(NC(=O)c4ccc(C(C)(C)C)cc4)s3)cc(=O)n2c1`, the survival is 81%.

Turning to `CC1Cc2ccccc2N1S(=O)(=O)c1nnc(NC(=O)c2cccc(F)c2)s1` (stereo not drawn), the survival was 6% (active).

As to `Cc1ccc2oc(-c3cc(NC(=O)Cc4ccccc4)ccc3Cl)nc2c1`, the survival was 52% (active).

`Cc1cccc(C)c1Nc1c(-c2ccsc2)nc2cccc(C)n12`: the survival is 54%.
